Assay outcomes (PubChem BioAssay)
Shown are actives, neighbours in structure and some others; about 2.4% of the full set was active somewhere.
Pol beta inh-1 = blocks human DNA polymerase beta activity; AID 485314; 340,000 tested, 1.3% active; Potency, µM (titrated, usually from 114 µM), for inactives: top-dose activity change, negative = inhibition, most hits filed as inhibitors; Pol beta primer extension/strand displacement, fluorescence kinetic; further: potency means the concentration at half of the fitted maximal effect; on the % scale 0 is the no-effect control and ±100 the full control effect
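Curves were derived by four-parameter Hill fits of normalized qHTS data. The kinetic fluorescent primer-extension read was taken at 0 and 10 min after 50 nM substrate, following a 15 min room-temperature preincubation of 10 nM enzyme with compounds.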
Pol kappa inh = DNA polymerase kappa (human) inhibition; AID 588579; purified Pol kappa, fluorescent DNA synthesis assay, 10 min; 400,000 tested, 0.53% active; Potency, µM (series often up to 107 µM), inactives show at the highest dose activity, negative = inhibition, most hits filed as inhibitors; Q9UBT6; further: potency means the concentration at half of the fitted maximal effect; on the % scale 0 is the no-effect control and ±100 the full control effect
Target sequence (Q9UBT6 whole entry, looked up): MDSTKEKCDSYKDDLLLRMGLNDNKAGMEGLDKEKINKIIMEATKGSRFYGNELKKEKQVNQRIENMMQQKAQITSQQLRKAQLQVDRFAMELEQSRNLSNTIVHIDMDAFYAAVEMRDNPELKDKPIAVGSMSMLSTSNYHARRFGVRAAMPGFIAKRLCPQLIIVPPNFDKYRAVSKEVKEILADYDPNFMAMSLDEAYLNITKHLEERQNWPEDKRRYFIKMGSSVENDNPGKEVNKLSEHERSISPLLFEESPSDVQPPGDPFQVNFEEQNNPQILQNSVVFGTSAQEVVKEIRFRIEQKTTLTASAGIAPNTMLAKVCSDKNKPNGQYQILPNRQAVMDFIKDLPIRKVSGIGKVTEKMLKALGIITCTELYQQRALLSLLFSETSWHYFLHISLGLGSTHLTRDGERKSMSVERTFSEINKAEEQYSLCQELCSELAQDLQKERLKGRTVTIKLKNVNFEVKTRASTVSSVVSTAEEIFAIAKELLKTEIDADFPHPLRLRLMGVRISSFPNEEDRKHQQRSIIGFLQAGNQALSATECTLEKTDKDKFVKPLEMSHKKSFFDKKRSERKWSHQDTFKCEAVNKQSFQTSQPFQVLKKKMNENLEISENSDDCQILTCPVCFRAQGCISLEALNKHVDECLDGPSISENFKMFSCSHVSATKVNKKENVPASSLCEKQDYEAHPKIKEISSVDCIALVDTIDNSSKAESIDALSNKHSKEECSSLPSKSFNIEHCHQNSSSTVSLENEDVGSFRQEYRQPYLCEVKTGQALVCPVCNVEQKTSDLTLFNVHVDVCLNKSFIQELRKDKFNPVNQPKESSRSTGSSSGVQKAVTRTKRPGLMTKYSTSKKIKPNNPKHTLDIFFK
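First, compounds were pin-transferred onto 10 nM Pol kappa. After 15 min at room temperature, substrate was added to 50 nM final. Fluorescence was then measured kinetically at 0 and 10 min.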
Pol eta inh = blocks human DNA polymerase eta activity. Potency, µM (highest dose often 114 µM), without a hit: top-dose activity change, negative = inhibition, most hits filed as inhibitors. recombinant Pol eta, fluorescent DNA replication assay. 390,000 tested, 1.2% active. Q9Y253; further: potency means the concentration at half of the fitted maximal effect; on the % scale 0 is the no-effect control and ±100 the full control effect
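Pol eta (10 nM) was preincubated with compounds for 15 min at room temperature, after which fluorescent replication substrate (50 nM final) was added to start the reaction. Fluorescence was read kinetically at 0 and 10 min.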
POLI inh = DNA polymerase iota (human) inhibition; Pol iota fluorescent replication assay, 10 min; Potency, µM (top dose mostly 115 µM), inactives show at the top dose activity, negative = inhibition, hits mostly inhibitors; 390,000 tested, 1% active; further: potency means the concentration at half of the fitted maximal effect
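Pol iota at 10 nM preincubated 15 min with compounds at room temperature; reaction started with fluorescent substrate, 50 nM final. Fluorescence read kinetically at 0 and 10 min; buffer-only wells as negative control.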
GLS inh = blocks human kidney-isoform glutaminase activity. Potency, µM (top dose mostly 45.5 µM), for the others: top-dose activity change, negative = inhibition, hits mostly inhibitors. O94925. GLS enzymatic activity, qHTS titration. 410,000 tested, 0.21% active; further: potency means the concentration at half of the fitted maximal effect; on the % scale 0 is the no-effect control and ±100 the full control effect
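Compounds were pin-transferred onto hKGA, after which L-glutamine (1 mM solution) and a detection mix of glutamate oxidase, HRP and Amplex Red were added. Initial and 30 min RT fluorescence reads were collected.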
APE1 inh-1 = blocks human APE1 abasic DNA cleavage; P27695; recombinant APE1, TAMRA/BHQ-2 abasic DNA cleavage fluorescence; Potency, µM (doses to about 65.8 µM), for the others: at the top dose activity change, negative = inhibition, hits mostly inhibitors; 350,000 tested, 0.35% active; AID 2517;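 further: potency means the concentration at half of the fitted maximal effect; plate controls were vehicle for no effect and reference inhibitor for full effect; nearly all actives have a fitted effect of over 55% in size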
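Readout is kinetic fluorescence (ex 525, em 598 nm) from cleavage of 50 nM TAMRA/BHQ-2 THF abasic duplex by 0.75 nM APE1, compound added 15 min beforehand at RT.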
APE1 dye cs = displaces fluorescent dye from DNA, flagging APE1 artifacts | shares compounds with APE1 inh-1 | DNA fluorescent dye displacement counterscreen, fluorescence | Potency, µM (series often up to 28.5 µM), inactives show at the top dose activity change, negative = inhibition, usual class: inhibitors | 480 tested, 7% active;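 further: loss of thiazole orange fluorescence as the dye is displaced from duplex DNA; potency means the concentration at half of the fitted maximal effect; 0% = ThO with dsDNA and no compound and -100% = ThO without dsDNA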
Endo IV inh = blocks E. coli endonuclease IV DNA cleavage. shares compounds with APE1 inh-1. E. coli Endo IV, fluorogenic AP-site DNA cleavage. Potency, µM (titrated, usually from 27.1 µM), for inactives: at the top dose activity change, negative = inhibition, actives largely listed as inhibitors. 560 tested, 4% active;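 further: potency means the concentration at half of the fitted maximal effect; plate controls were uninhibited enzyme wells for no effect and no enzyme buffer wells for full effect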
APE1 inh-2 = confirmation of inhibitors of human APE1 endonuclease; shares compounds with APE1 inh-1; purified APE1, fluorogenic abasic-site DNA cleavage; Potency, µM (doses to about 57.1 µM), without a hit: at the highest dose activity change, negative = inhibition, usual class: inhibitors; 750 tested, 44% active; further: potency means the concentration at half of the fitted maximal effect; on the % scale 0 is the no-effect control and ±100 the full control effect; nearly all actives have a fitted effect of over 30% in size
APE1 FP inh = displaces DNA from human APE1 in FP assay. Potency, µM (highest dose often 28.5 µM), without a hit: at the top dose activity, negative = inhibition, actives largely listed as inhibitors. 480 tested, 7% active. APE1 binding to TAMRA-labelled double-stranded DNA, fluorescence polarization displacement. shares compounds with APE1 inh-1; further: potency means the concentration at half of the fitted maximal effect; on the % scale 0 is the no-effect control and ±100 the full control effect
Pol beta inh-2 = Inhibitors of human DNA polymerase beta, hit validation. Potency, µM, most hits filed as inhibitors. 250 tested, 87% active. shares compounds with Pol beta inh-1. Pol beta primer extension/strand displacement, fluorescence kinetic. AID 540280; calls by dose curve; further: potency means the concentration at half of the fitted maximal effect
Klenow counter = Klenow polymerase inhibition, pol beta selectivity check. shares compounds with Pol beta inh-1. Klenow exo- polymerase counter-screen, fluorescent DNA substrate. activity change, negative = inhibition, % at 57.1 µM. 250 tested, under 10 active
HIV RT inh = inhibits HIV-1 reverse transcriptase in counter-screen. shares compounds with Pol beta inh-1. HIV-1 RT polymerase activity, counter-screen. activity % (negative = inhibition, positive = activation), % at 57.1 µM. 250 tested, under 10 active. AID 540301
POLB valid = DNA polymerase beta inhibition, radiolabeled validation. AID 540325. radiolabeled primer extension gel assay, phosphorimager. inhibition, % at 10 µM. 110 tested, 91% active. shares compounds with Pol beta inh-1;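 active means inhibition at 10 µM of 30% or more; inconclusive means no clear call, values can overlap the other calls; inactive means inhibition at 10 µM under 30%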
Numbers without * were called inactive; ? = inconclusive; . = no result given; [ ] = remark or other dose. Unless noted, the call rests on the fitted dose curve; in most records, active means well fitted curve in the direction sought with a large enough effect; inconclusive means small, poorly fitted or top-dose-only effect, or another doubt; inactive means no such curve, though single readings can be large; an effect the other way counts as inactive or inconclusive.

SMILES | Pol beta inh-1 | Pol kappa inh | Pol eta inh | POLI inh | GLS inh | APE1 inh-1 | APE1 dye cs | Endo IV inh | APE1 inh-2 | APE1 FP inh | others
COc1ccc(OCC(=O)OCCN2C(=O)c3ccccc3C2=O)cc1 | 20µM* | -1% | -12% | 5% | . | ? | -9% | 4% | ? | 8% | Pol beta inh-2=32*;Klenow counter=-23;HIV RT inh=-19;POLB valid=85*
C1CN(CC23CC4CC(CC(C4)C2)C3)CCO1 | 2% | -4% | -5% | -6% | 11% | -2% | . | . | . | .
CC1(C)CC(=O)C=C(NCc2ccccc2)C1 | 22% | -7%[60.1 µM] | -4% | -2% | 9% | ? | -2% | 1% | ? | 13%
Cc1ccc(C(=O)Nc2cccc(C(F)(F)F)c2)cc1Nc1ccccn1 | ? | -25% | -11% | ? | 2% | 35µM* | -10% | 12% | ? | 2%
Cc1cc(SCC(=O)c2ccc(O)c(O)c2)nc2ccccc12 | 14µM* | 50µM* | 11µM* | 40µM* | ? | ? | 13µM* | 76% | ? | 13% | Pol beta inh-2=11*;Klenow counter=-20;HIV RT inh=?
COC(=O)c1cc2oc3ccccc3c2n1Cc1ccccn1 | -15% | -7% | -22% | -10% | -4% | ? | -9% | 2% | -2%[24.4 µM] | 8%
Nc1nc(Cl)nc2c1ncn2[C@@H]1O[C@H](CO)[C@H](O)[C@H]1O | -3%[57.1 µM] | . | -3%[57.1 µM] | -9%[58.9 µM] | . | -3% | . | -6%[57.1 µM] | -28% | .
Fc1ccc(C2CC(c3cccs3)=NN2c2ccccc2)cc1 (stereo unspecified) | -1% | -11% | -12% | 54% | 2% | -6% | . | . | -17% | .
O=C(Nc1cccc(S(=O)(=O)NC2=NCCCCC2)c1)c1cc(-c2ccco2)nc2ccccc12 | 7.9µM* | 79µM* | ? | 14µM* | 16% | 13µM* | -11% | 7% | ? | -13% | Pol beta inh-2=11*;Klenow counter=-22;HIV RT inh=25
O=C(CSc1nc2ccccc2c(=O)[nH]1)Nc1ccc(C(=O)O)cc1 | ? | -21% | 0% | 59% | 2% | -7% | . | . | -9% | .
O=C(Nc1ccc(N2CCOCC2)cc1)C1=NN(c2ccccc2)C(=O)CC1 | . | 0% | -15% | 14% | 10% | 56% | . | . | . | .
CCN(c1ccccc1)S(=O)(=O)c1ccc2[nH]cc(C(=O)NCCOC)c(=O)c2c1 | -13% | -30% | ? | -18% | -7% | 3% | . | . | . | .
COc1ccc2c(c1)c(=O)oc1cc(OCC(=O)N3CCC(C)CC3)ccc12 | 22µM* | ? | 79µM* | 18µM* | -21% | 16µM* | -9% | 0% | 5µM* | ?
N=C1C(c2nc3ccccc3s2)=C(O)CN1NC(=O)c1c[nH]c2ccccc12 | 13µM* | -22% | -20% | ? | -6% | ? | 38% | 1% | ? | 22% | Pol beta inh-2=25*;Klenow counter=-11;HIV RT inh=46;POLB valid=52*
Cc1cccc(NC(=O)CSc2nnc(-c3ccco3)c(-c3ccco3)n2)c1C | 22µM* | 32µM* | 13µM* | 2µM* | 45% | ? | ? | 29% | ? | 1%
CCN1C(=O)[C@H]2[C@@H](c3ccc(-c4ccc(C(C)=O)cc4)cc3)N[C@@](C)(C(=O)OC)[C@H]2C1=O | . | 0% | -11% | ? | 21% | -7% | . | . | . | .
COc1cccc2cc(-c3csc(CCn4nc(C)cc4C)n3)c(=O)oc12 | -2% | -16% | ? | 9% | -2% | -4% | . | . | . | .
Cc1ccc2nc(SCC(=O)c3ccccc3)nc(=O)n2c1 | . | 4% | -11% | 17% | -6% | 54% | . | . | . | .
CCN(c1ccccc1)S(=O)(=O)c1cc(C(=O)OC(C)C(=O)Nc2ccc3c(c2)OCCO3)ccc1C (stereo unspecified) | 10µM* | ? | ? | ? | -8% | 11µM* | 18% | -7% | 14µM* | ?
Cc1ccc(C)c(NC(=O)Cn2nc(C)c3nn(-c4ccc(Cl)cc4)c(C)c3c2=O)c1 | 11% | -3%[60.1 µM] | -17% | 15% | 1% | . | . | . | . | .
Cc1cc[n+](-c2[nH]c(=O)sc2/C=N/N=C(\[O-])c2ccccc2)cc1C | ? | -7% | -18% | 82% | -3% | 18µM* | 141% | 8% | ? | -7%
COc1cc(/C=N/N=C(N)N)ccc1OCc1ccc(Cl)cc1 | ? | -11% | -23% | 22% | 9% | 0% | . | . | . | .
O=C(CSc1ncnc2c1oc1ccccc12)Nc1nccs1 | 5% | -9% | -13% | -17% | 2% | 16% | . | . | . | .
N=C1C(c2nc3ccccc3s2)=C(O)CN1NC(=O)c1ccccc1[N+](=O)[O-] | ? | -9% | 2% | 58% | 21% | 8% | . | . | . | .
COc1ccc(Cc2nnc(NC(=O)Cc3cccs3)s2)cc1OC | 8.9µM* | 79µM* | 6.3µM* | ? | ? | 28µM* | ? | 36% | 2µM* | -17% | Pol beta inh-2=?;Klenow counter=-25;HIV RT inh=42
